{"source": "the supplement of paper PMC11732987", "about": "“Enantioselective OTUD7B fragment discovery through chemoproteomics screening and high-throughput optimisation” (Communications Chemistry, 2025)", "test_in_all_cases": "log2 ratio of Biotin-Ahx-Ub-VS probe labelling (fragment/DMSO); higher = less target engagement (more negative = stronger competition), active = hit call of the paper (q ≤ 0.05, log2 ratio ≤ -1)", "details_in_all_cases": "compound concentration: 200 uM; treatment time: 3 h", "key": {"OTUD6B": {"target": "T1, OTUD6B (UniProt Q8N6M0)", "T1 sequence (whole entry)": "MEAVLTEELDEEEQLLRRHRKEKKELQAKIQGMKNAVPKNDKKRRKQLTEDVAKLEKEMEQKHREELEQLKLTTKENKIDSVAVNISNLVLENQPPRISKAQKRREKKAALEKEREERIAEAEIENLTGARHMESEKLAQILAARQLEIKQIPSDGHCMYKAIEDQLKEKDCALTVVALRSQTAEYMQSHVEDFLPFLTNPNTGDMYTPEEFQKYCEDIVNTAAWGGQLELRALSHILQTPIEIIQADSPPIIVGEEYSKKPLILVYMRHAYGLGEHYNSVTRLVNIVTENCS", "summary_of_the_method": "(§1)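 HEK293T lysate (495 µg per sample, in Tris/CHAPS/IGEPAL buffer with protease inhibitors) was exposed in triplicate for 3 h to fragment at 200 µM or to vehicle, then to Biotin-Ahx-Ub-VS at 0.5 µM final for 1 h. Labelled DUBs were enriched on NeutrAvidin, digested with LysC and trypsin, and analysed by diaPASEF LC-MS/MS. Spectronaut label-free quantities were normalised to the global median, and values are average log2 ratios of fragment over vehicle from an unpaired t-test. Only proteins with ≥2 unique peptides were used.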"}, "OTUD7B": {"target": "T2, OTUD7B (UniProt Q6GQQ9)", "T2 sequence (whole entry)": "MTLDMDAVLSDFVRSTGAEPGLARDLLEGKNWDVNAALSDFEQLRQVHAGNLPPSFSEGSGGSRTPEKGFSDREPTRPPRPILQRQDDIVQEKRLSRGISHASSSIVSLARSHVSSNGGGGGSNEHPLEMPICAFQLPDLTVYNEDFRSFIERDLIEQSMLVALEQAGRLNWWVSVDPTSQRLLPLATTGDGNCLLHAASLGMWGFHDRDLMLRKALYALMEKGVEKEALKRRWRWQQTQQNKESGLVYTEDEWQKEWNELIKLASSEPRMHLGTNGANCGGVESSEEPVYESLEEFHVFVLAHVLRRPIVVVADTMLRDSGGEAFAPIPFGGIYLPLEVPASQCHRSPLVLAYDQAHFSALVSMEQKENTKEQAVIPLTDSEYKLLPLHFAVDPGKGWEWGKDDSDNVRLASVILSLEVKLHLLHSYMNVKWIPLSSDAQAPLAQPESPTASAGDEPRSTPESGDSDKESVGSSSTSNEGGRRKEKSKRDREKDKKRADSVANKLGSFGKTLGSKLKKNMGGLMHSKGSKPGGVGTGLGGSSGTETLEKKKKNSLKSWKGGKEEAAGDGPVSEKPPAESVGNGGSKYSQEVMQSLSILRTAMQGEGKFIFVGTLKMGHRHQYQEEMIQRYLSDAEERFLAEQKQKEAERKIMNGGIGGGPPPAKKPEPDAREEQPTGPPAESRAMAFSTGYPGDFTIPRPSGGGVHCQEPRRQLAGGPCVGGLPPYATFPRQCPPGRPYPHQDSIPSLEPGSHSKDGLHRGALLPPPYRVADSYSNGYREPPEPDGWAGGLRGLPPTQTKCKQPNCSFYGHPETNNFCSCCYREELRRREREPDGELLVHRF", "summary_of_the_method": "as §1"}, "PRPF8": {"target": "PRPF8 (UniProt Q6P2Q9)", "summary_of_the_method": "as §1"}, "PSMD7": {"target": "T3, PSMD7 (UniProt P51665)", "T3 sequence (whole entry)": "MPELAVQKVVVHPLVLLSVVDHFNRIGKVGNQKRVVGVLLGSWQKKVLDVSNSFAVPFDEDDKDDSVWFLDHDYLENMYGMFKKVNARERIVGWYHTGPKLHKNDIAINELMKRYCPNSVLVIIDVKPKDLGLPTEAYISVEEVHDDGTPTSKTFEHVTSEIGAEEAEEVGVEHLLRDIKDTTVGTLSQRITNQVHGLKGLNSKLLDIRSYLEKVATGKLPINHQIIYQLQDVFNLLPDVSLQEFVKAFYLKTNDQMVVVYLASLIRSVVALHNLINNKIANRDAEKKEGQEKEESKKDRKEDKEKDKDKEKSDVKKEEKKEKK", "summary_of_the_method": "as §1"}, "UCHL1": {"target": "UCHL1 (UniProt P09936)", "sequence (P09936 whole entry, looked up)": "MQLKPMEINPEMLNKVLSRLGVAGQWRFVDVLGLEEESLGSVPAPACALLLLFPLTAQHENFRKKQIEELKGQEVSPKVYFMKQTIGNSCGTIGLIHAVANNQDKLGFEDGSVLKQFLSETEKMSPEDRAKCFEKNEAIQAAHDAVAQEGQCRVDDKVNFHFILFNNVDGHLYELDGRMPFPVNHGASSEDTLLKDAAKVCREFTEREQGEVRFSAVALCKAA", "summary_of_the_method": "as §1"}, "UCHL3": {"target": "T4, UCHL3 (UniProt P15374)", "T4 sequence (whole entry)": "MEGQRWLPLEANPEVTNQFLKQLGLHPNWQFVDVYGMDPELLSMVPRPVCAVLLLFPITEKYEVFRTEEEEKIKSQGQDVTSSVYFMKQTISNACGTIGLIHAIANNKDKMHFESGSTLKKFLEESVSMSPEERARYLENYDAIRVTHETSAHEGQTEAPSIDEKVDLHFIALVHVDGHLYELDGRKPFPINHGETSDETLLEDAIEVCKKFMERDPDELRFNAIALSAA", "summary_of_the_method": "as §1"}, "UCHL5": {"target": "T5, UCHL5 (UniProt Q9Y5K5)", "T5 sequence (whole entry)": "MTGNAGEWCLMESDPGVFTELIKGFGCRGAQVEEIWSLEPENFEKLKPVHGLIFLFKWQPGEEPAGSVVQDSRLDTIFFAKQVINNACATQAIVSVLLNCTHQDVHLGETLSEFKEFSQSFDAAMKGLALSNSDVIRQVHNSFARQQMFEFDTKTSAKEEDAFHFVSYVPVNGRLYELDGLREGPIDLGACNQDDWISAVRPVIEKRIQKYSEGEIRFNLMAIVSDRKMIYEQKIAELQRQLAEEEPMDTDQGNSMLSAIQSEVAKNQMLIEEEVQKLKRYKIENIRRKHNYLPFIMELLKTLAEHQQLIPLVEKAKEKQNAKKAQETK", "summary_of_the_method": "as §1"}, "USP10": {"target": "USP10 (UniProt Q14694)", "sequence (Q14694 whole entry)": "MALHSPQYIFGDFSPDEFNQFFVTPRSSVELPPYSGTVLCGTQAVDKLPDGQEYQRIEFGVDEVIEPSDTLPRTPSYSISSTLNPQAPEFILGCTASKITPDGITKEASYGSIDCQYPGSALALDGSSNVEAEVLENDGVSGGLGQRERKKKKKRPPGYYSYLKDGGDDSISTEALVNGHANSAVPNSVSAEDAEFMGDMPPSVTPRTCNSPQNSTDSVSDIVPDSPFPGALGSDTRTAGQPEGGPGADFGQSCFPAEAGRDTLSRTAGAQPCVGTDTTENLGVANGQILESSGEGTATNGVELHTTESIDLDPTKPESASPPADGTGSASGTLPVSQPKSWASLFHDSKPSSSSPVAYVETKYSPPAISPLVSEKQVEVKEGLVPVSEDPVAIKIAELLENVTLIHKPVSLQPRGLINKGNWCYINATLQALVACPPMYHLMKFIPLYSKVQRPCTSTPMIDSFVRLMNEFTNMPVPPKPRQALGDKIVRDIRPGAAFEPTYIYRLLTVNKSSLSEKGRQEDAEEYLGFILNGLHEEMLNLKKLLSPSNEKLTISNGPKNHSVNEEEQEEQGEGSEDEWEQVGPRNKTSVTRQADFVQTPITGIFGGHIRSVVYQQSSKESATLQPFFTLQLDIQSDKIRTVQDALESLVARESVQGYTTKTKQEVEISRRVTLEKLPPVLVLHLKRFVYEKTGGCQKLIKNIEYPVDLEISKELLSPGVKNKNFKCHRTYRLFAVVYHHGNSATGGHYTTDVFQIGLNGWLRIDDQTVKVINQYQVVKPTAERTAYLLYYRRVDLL", "summary_of_the_method": "as §1"}, "USP15": {"target": "T6, USP15 (UniProt Q9Y4E8)", "T6 sequence (whole entry)": "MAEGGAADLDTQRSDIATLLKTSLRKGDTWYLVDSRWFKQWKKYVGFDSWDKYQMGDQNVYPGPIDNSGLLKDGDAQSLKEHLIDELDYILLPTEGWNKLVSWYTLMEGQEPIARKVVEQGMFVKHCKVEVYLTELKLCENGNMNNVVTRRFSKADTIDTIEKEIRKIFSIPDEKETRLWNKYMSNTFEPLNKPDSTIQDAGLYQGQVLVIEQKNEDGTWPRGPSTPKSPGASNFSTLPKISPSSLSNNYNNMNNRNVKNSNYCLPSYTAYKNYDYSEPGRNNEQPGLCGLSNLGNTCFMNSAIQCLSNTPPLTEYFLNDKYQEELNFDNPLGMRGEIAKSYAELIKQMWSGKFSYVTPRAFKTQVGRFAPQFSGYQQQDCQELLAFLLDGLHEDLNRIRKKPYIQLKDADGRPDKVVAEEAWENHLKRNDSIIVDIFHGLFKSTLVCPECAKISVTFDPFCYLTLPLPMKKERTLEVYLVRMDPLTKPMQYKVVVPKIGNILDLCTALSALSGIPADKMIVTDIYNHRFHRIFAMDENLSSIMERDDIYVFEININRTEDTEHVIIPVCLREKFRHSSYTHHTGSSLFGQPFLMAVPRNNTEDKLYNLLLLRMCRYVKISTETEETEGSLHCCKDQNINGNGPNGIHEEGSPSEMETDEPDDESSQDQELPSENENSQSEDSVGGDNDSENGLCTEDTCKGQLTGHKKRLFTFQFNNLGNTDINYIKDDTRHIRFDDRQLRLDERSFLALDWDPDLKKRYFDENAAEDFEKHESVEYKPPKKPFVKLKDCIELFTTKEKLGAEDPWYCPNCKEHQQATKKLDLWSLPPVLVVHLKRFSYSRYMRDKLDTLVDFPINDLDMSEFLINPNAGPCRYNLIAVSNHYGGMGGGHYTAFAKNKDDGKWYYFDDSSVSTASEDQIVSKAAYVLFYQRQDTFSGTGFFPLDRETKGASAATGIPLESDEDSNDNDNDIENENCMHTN", "summary_of_the_method": "as §1"}, "USP16": {"target": "USP16 (UniProt Q9Y5T5)", "sequence (Q9Y5T5 whole entry, looked up)": "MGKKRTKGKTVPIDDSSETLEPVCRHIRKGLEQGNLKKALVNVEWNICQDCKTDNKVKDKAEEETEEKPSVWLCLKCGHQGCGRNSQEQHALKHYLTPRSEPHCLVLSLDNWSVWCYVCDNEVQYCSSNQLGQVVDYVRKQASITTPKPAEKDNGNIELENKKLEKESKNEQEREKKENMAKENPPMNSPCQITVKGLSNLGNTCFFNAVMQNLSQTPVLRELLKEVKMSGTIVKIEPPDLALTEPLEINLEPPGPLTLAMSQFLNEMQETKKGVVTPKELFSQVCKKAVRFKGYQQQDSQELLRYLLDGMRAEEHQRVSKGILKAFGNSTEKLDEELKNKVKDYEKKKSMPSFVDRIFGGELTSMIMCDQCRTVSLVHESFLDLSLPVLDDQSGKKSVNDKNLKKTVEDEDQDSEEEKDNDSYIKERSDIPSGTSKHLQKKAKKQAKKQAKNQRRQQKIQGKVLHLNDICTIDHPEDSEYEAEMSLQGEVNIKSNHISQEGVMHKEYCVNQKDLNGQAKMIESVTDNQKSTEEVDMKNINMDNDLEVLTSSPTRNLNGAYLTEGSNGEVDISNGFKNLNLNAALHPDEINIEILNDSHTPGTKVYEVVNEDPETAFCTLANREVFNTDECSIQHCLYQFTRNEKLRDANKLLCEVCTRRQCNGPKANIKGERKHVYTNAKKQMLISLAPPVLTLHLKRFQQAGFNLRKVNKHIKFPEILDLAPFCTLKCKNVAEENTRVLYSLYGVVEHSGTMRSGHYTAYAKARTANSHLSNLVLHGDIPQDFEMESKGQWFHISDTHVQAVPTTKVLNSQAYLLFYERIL", "summary_of_the_method": "as §1"}}, "note": "A number with no mark means an inactive call."}
{"compound": "Cc1cc(Cl)ccc1NC(=O)CCl", "values": [{"measurement": "log2 ratio of Biotin-Ahx-Ub-VS probe labelling", "setting": "OTUD6B", "result": -0.0452}, {"measurement": "log2 ratio of Biotin-Ahx-Ub-VS probe labelling", "setting": "OTUD7B", "result": -0.649}, {"measurement": "log2 ratio of Biotin-Ahx-Ub-VS probe labelling", "setting": "PRPF8", "result": 0.192}, {"measurement": "log2 ratio of Biotin-Ahx-Ub-VS probe labelling", "setting": "PSMD7", "result": 0.0336}, {"measurement": "log2 ratio of Biotin-Ahx-Ub-VS probe labelling", "setting": "UCHL1", "result": "-1.46 (active)"}, {"measurement": "log2 ratio of Biotin-Ahx-Ub-VS probe labelling", "setting": "UCHL3", "result": 0.0619}, {"measurement": "log2 ratio of Biotin-Ahx-Ub-VS probe labelling", "setting": "UCHL5", "result": -0.109}, {"measurement": "log2 ratio of Biotin-Ahx-Ub-VS probe labelling", "setting": "USP10", "result": -0.132}, {"measurement": "log2 ratio of Biotin-Ahx-Ub-VS probe labelling", "setting": "USP15", "result": -0.218}, {"measurement": "log2 ratio of Biotin-Ahx-Ub-VS probe labelling", "setting": "USP16", "result": -0.157}]}
